Experiment [1] is described as follows: HepG2 liver cancer cell viability effects, profiling panel, resazurin fluorescence, 24 h, PK04 Diversity Set (AID 1172). Further: test concentration not given here. Particulars: higher = more signal. (In general: Resazurin is reduced to fluorescent resorufin, in cell work by metabolically active cells.)
A short description of experiment [2]: basal S. cerevisiae growth modulation, no modifier, primary screen, OD600, strain BY4716, 24 h, basal condition (AID 1173). Particulars: OD600, 24 h, higher = more signal, called active from +8 up or from −8 down.
Experiment [3] in a line: MM1S myeloma cell viability, profiling panel, resazurin fluorescence, basal, 24 h, PK04 Diversity Set (AID 1174). Further: test concentration not given here. Particulars: higher = more signal, called active from +8 up or from −8 down.
Experiment [4] deals with Dihydroorotate dehydrogenase (quinone), mitochondrial (Plasmodium falciparum (isolate 3D7)) (UniProt Q08210). Nature of the experiment: PfDHODH enzyme inhibitors, primary screen, biochemical, C-terminal His tag, absorbance 600 nm (AID 1175).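 Further: recombinant parasite enzyme with a five histidine tag at its C terminus; test concentration not given here.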 Particulars: DCIP absorbance 600 nm, higher = more signal, called active from +8 up or from −8 down.
Chain of Dihydroorotate dehydrogenase (quinone), mitochondrial (Plasmodium falciparum (isolate 3D7)) (Q08210 whole entry, looked up): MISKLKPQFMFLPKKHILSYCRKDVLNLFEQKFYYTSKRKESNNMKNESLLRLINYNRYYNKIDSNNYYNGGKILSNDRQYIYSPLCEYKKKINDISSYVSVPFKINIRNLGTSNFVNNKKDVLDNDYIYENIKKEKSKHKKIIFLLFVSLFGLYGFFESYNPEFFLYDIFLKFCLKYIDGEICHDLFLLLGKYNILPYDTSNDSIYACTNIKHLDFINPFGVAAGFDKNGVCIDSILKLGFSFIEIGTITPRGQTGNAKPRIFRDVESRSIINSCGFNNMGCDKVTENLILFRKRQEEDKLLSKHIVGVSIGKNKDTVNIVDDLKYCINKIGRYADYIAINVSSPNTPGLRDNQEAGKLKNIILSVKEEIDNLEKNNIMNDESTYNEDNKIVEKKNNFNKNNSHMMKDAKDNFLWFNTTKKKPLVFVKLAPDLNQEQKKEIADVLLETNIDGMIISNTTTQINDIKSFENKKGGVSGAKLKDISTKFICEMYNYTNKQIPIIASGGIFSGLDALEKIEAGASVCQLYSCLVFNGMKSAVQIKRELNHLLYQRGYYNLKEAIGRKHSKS
The nature of experiment [5]: P. aeruginosa biofilm formation inhibitors, primary screen, strain PAO1, LB-PBS medium, absorbance 600 nm (AID 1176). Further: test concentration not given here. Particulars: P. aeruginosa PAO1 growth/biofilm, A600, 12 h; higher = more signal.
Experiment [6] is described as follows: S. cerevisiae RM11-1a growth modifiers, primary screen, strain RM11-1a, OD600, basal, 24 h (AID 1177).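 Further: cultures grown under basal conditions with no added stressor; test concentration not given here.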 Particulars: OD600, 24 h, higher = more signal, called active from +8 up or from −8 down.
A short description of experiment [7]: E. coli acrAB mutant growth effects, primary screen, E. coli filamentation inducers, strain DRC39, OD650, 24 h (AID 1178).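 Further: growth measured as culture turbidity by optical density at 650 nm; test concentration not given here.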 Particulars: higher = more signal, called active from +8 up or from −8 down.
A short description of experiment [8]: E. coli acrAB mutant growth effects, primary screen, E. coli filamentation inducers, strain DRC39, OD650, 48 h (AID 1179).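 Further: screen aims at cell division blockers that make cells filament.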 Particulars: E. coli DRC39 delta-acrAB growth, higher = more signal, called active from +8 up or from −8 down.
Experiment [9] can be described thus: RPMI8226 myeloma cell viability, profiling panel, resazurin fluorescence, basal, 24 h, PK04 Diversity Set (AID 1180).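 Further: RPMI8826 multiple myeloma cell line at 5000 cells per well; test concentration not given here.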 Particulars: higher = more signal.
The target of experiment [10] is E3 ubiquitin-protein ligase XIAP (Homo sapiens) (UniProt P98170). The experiment is described as follows: XIAP binders, primary screen, biophysical, small-molecule microarray, fluorescence 635 nm (AID 1181).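 Further: score merges 667 nm emission and signal to noise over triplicate slides.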 Particulars: small-molecule microarray binding, higher = more signal.
Chain of E3 ubiquitin-protein ligase XIAP (Homo sapiens) (P98170 whole entry, looked up): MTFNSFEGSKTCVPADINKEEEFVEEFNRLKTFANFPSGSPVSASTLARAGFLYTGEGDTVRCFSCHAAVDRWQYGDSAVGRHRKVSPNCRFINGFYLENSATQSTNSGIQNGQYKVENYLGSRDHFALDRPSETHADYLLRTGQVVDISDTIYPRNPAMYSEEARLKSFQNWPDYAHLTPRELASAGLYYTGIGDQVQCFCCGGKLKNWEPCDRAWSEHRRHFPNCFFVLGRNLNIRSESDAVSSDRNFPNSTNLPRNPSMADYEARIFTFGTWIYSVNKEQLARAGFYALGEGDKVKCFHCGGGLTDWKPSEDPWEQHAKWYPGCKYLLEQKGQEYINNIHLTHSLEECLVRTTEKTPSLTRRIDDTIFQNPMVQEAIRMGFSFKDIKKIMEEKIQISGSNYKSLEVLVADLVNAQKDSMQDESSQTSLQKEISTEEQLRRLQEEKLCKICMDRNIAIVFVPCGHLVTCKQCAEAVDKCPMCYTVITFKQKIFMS

Active and inactive are the calls of the source. Unless noted, how the calls were made is not given here.

In the case of `O=C(NCC(O)CO)[C@@]1(CCS(=O)(=O)c2ccccc2)N=C(c2ccc(OCCCO)cc2)O[C@H]1c1ccccc1` (stereo not given in full), the z-score was -0.748 in [1]; -0.386 (inactive) in experiment [2]; -0.133 (inactive) in experiment [3]; 0.618 (inactive) in [5]; -0.707 (inactive) in [6]; 0.107 (inactive) in experiment [7]. In addition, the z-score in [8] is -0.618 (inactive); in [9], -0.195. The values for the composite z-score in experiment [4] and in experiment [10] were -0.637 (inactive) and 0.0341, respectively.
On to `COc1ccc(CCNC(=O)[C@@H]2c3ccccc3C(=O)N(Cc3ccccc3OC)[C@H]2c2ccc(CO)cc2)cc1`, for which the z-score was 0.851 in experiment [1]; 0.528 (inactive) in [2]; -0.0684 (inactive) in experiment [3]; 0.264 (inactive) in [5]; -0.341 (inactive) in [6]; 0.483 (inactive) in experiment [7]. Also, the z-score in [8] is 0.258 (inactive); in experiment [9], -0.205. Besides, the values for the composite z-score in experiment [4] and in [10] were 1.14 (inactive) and -0.309, respectively.
As for `O=C1C[C@@](C(=O)NC2CC2)(c2ccc([N+](=O)[O-])cc2)[C@@H](c2ccc(CO)cc2)N1C1CCCCC1`, the z-score in experiment [1] was 0.363; in [2], -1.44 (inactive); in [3], 1.23 (inactive); in experiment [5] it was 1.46 (inactive); in experiment [6], -2.37 (inactive); in [7], 0.0991 (inactive). For the same molecule, the z-score in experiment [8] was -0.0005 (inactive); in [9], 1.48. The composite z-score was -6.96 (inactive) in experiment [4] and -0.0574 in experiment [10].
Consider `CC(C)c1nc2cc(Br)ccc2c(=O)o1`, for which the z-score in [1] is 0.693; in [2], 1.25 (inactive); in experiment [3] it was -0.47 (inactive); in [5], 0.13 (inactive); in experiment [6] it was 0.0542 (inactive); in [7], 0.692 (inactive). For the same molecule, the values for the z-score in experiment [8] and in experiment [9] were 1.24 (inactive) and 0.0076, respectively. The values for the composite z-score in [4] and in experiment [10] were 0.374 (inactive) and 0.0705, respectively.
For the molecule `O=C1O[C@H](c2ccccc2)[C@H](c2ccccc2)N2[C@H]1[C@@H](C(=O)O)[C@]1(C(=O)Nc3ccc(C#CCCO)cc31)[C@H]2c1ccc(OCCO)cc1`, the z-score in [1] is 0.174; in [2], -0.829 (inactive); in experiment [3] it was 0.686 (inactive); in experiment [5], 0.967 (inactive); in [6], 0.159 (inactive); in [7], 0.312 (inactive). In addition, the z-score is 0.471 (inactive) in experiment [8] and 0.68 in experiment [9]. Also, the composite z-score in experiment [4] is -1.01 (inactive); in experiment [10] it was -0.177.
On to `O=C1O[C@@H](c2ccccc2)[C@@H](c2ccccc2)N2[C@@H](c3ccc(OCCO)cc3)[C@]3(C(=O)Nc4ccc(C#CCCO)cc43)[C@@H](C(=O)O)[C@H]12`, for which the z-score was -0.0464 in experiment [1]; -0.718 (inactive) in [2]; 0.314 (inactive) in experiment [3]; 0.185 (inactive) in experiment [5]; 0.575 (inactive) in experiment [6]; 0.932 (inactive) in experiment [7]. For the same molecule, the results for the z-score in experiment [8] and in [9] were 0.91 (inactive) and 0.104, respectively. Further, the composite z-score in [4] was -1.25 (inactive); in experiment [10], 0.104.
On to `C=CCN1C(=O)[C@]2(O[C@H](CCn3cc([C@H](O)c4ccccc4)nn3)[C@@H]([Si](C)(C)c3ccc(OC)cc3)[C@@H]2C)c2cc(NC(=O)c3ccc(OC)cc3)ccc21`, for which the z-score is -1.66 in [1]; -0.971 (inactive) in experiment [2]; -3.65 (inactive) in experiment [3]; 1.59 (inactive) in experiment [5]; 1.11 (inactive) in experiment [6]; 0.517 (inactive) in experiment [7]. Moreover, the z-score in experiment [8] is 0.418 (inactive); in [9], -3.68. Moreover, the composite z-score in [4] was 0.717 (inactive); in [10] it was -0.02.
With `C=C(COC)C(=O)CC[C@H](OC(=O)c1cccnc1)c1ccc(OCCO)cc1`, the z-score in experiment [1] was -0.974; in [2], -3.4 (inactive); in [3], -0.443 (inactive); in experiment [5], -0.0342 (inactive); in experiment [6], 1.29 (inactive); in experiment [7] it was -0.768 (inactive). Further, the z-score was -0.8 (inactive) in [8] and -0.776 in [9]. In addition, the composite z-score in [4] is -2.45 (inactive); in [10], -0.0013.
Turning to `C[C@@H]1ON(c2ccc(I)cc2)[C@H](c2cccc(NC(=O)OCC3c4ccccc4-c4ccccc43)c2)[C@H]1C(=O)N1C(=O)OC[C@H]1Cc1ccccc1`, the z-score is 0.742 in experiment [1]; -1.04 (inactive) in experiment [2]; 0.965 (inactive) in experiment [3]; 0.13 (inactive) in experiment [5]; 0.774 (inactive) in [6]; 1.32 (inactive) in experiment [7]. Further, the z-score in experiment [8] was 0.818 (inactive); in experiment [9] it was 1.06. Further, the values for the composite z-score in [4] and in experiment [10] were 0.14 (inactive) and -0.412, respectively.
In the case of `C=CCOC(=O)[C@H]1[C@@H]2C(=O)O[C@@H](c3ccccc3)[C@@H](c3ccccc3)N2[C@@H](c2ccc(OCCOC(=O)[C@@H]3C[C@@H]4C(=O)N[C@@H](CCCC[N+](C)(C)C)C(=O)N4[C@@H]3c3ccc(O)cc3)cc2)[C@]12C(=O)Nc1ccc(I)cc12`, the z-score in [1] was -0.0156; in [2] it was 0.118 (inactive); in experiment [3], -1.17 (inactive); in experiment [5] it was 1.12 (inactive); in [6], 2.46 (inactive); in experiment [7], -1.46 (inactive). Besides, the z-score in experiment [8] is -1.11 (inactive); in experiment [9], -0.854. Also, the composite z-score in experiment [4] was -2.21 (inactive); in experiment [10] it was 0.261.
Regarding `Cc1ccc(S[C@]2(C(=O)NC(C)C)CC(=O)N(C3CCCCC3)[C@@H]2c2ccc(CO)cc2I)cc1`, the z-score is 0.748 in [1]; 0.27 (inactive) in experiment [2]; -0.611 (inactive) in experiment [3]; 0.462 (inactive) in experiment [5]; 1.16 (inactive) in [6]; 0.384 (inactive) in [7]. Besides, the results for the z-score in experiment [8] and in experiment [9] were -0.138 (inactive) and -2.01, respectively. Also, the composite z-score was 0.62 (inactive) in [4] and -0.0559 in experiment [10].
For `C=CCN1C(=O)[C@@]2(O[C@@H](CCn3cc([C@H](O)c4ccccc4)nn3)[C@H]([Si](C)(C)c3ccc(OC)cc3)[C@H]2C)c2cc(N3C(=O)c4cccc5cccc3c45)ccc21`, the z-score in experiment [1] was -1.36; in experiment [2] it was 0.318 (inactive); in experiment [3], -2.17 (inactive); in [5] it was 0.72 (inactive); in [6], 1.72 (inactive); in experiment [7], 0.0833 (inactive). In addition, the z-score is -0.0869 (inactive) in [8] and -2.42 in [9]. Further, the composite z-score in [4] is -0.0217 (inactive); in [10], 0.212.

The values above are taken from PubChem BioAssay.
